Hit rate of the full screen: of about 5,500 compounds, about 2,000 (36%) were called active. About 18% were inconclusive and are not listed. Some of the results follow. Unmarked numbers belong to inactive results. Rule as the data show it: active = normalized growth mostly below about 0.91 (no sharp cut-off); inconclusive = no clear call, values can overlap the other calls; inactive = mostly above about 0.92.
Assay: chemical genetic growth profiling, strain panel (AID 1159580);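 also: tested at 20 µM; growth read once vehicle control cultures reached saturation at 30 °C; 1 = growth at the plate median or of vehicle wells; lower values mean less growth of the strain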
Settings: S. cerevisiae deletion strains, growth OD
[1] = locus YAR019C, strain CDC15, stronger effect = lower value
[2] = locus YBL105C, strain PKC1, stronger effect = lower value
[3] = locus YBR135W, strain CKS1, stronger effect = lower value
[4] = locus YBR136W, strain MEC1, stronger effect = lower value
[5] = locus YBR160W, strain CDC28, stronger effect = lower value
[6] = locus YDL017W, strain CDC7, stronger effect = lower value
[7] = locus YDL028C, strain MPS1, stronger effect = lower value
[8] = locus YDL101C, strain DUN1, stronger effect = lower value
[9] = locus YDL108W, strain KIN28, stronger effect = lower value
[10] = locus YDL132W, strain cdc53, stronger effect = lower value
[11] = locus YDL214C, strain PRR2, stronger effect = lower value
[12] = locus YDR052C, strain DBF4, stronger effect = lower value
[13] = locus YDR054C, strain cdc34, stronger effect = lower value
[14] = locus YDR226W, strain ADK1, stronger effect = lower value
[15] = locus YDR477W, strain SNF1, stronger effect = lower value
[16] = locus YER123W, strain YCK3, stronger effect = lower value
[17] = locus YER133W, strain GLC7, stronger effect = lower value
[18] = locus YFL009W, strain cdc4, stronger effect = lower value
[19] = locus YFL029C, strain CAK1, stronger effect = lower value
[20] = locus YFR003C, strain YPI1, stronger effect = lower value
[21] = locus YFR019W, strain FAB1, stronger effect = lower value
[22] = locus YFR028C, strain CDC14, stronger effect = lower value
[23] = locus YGR040W, strain KSS1, stronger effect = lower value
[24] = locus YGR052W, strain FMP48, stronger effect = lower value
[25] = locus YGR092W, strain DBF2, stronger effect = lower value
[26] = locus YHR030C, strain SLT2, stronger effect = lower value
[27] = locus YHR079C, strain IRE1, stronger effect = lower value
[28] = locus YHR082C, strain KSP1, stronger effect = lower value
[29] = locus YHR205W, strain SCH9, stronger effect = lower value
[30] = locus YIL147C, strain SLN1, stronger effect = lower value
[31] = locus YJL095W, strain BCK1, stronger effect = lower value
[32] = locus YJL128C, strain PBS2, stronger effect = lower value
[33] = locus YJL157C, strain FAR1, stronger effect = lower value
[34] = locus YJR016C, strain ILV3, stronger effect = lower value
[35] = locus YJR066W, strain TOR1 (second series), stronger effect = lower value
[36] = locus YJR066W, strain TOR1, stronger effect = lower value
[37] = locus YKL048C, strain ELM1, stronger effect = lower value
[38] = locus YKL067W, strain YNK1, stronger effect = lower value
[39] = locus YKL101W, strain HSL1, stronger effect = lower value
[40] = locus YKL193C, strain SDS22, stronger effect = lower value
[41] = locus YKL203C, strain TOR2, stronger effect = lower value
[42] = locus YLR113W, strain HOG1, stronger effect = lower value
[43] = locus YLR133W, strain CKI1, stronger effect = lower value
[44] = locus YLR403W, strain SFP1, stronger effect = lower value
[45] = locus YML070W, strain DAK1, stronger effect = lower value
[46] = locus YMR001C, strain CDC5, stronger effect = lower value
[47] = locus YMR205C, strain PFK2 (second series), stronger effect = lower value
[48] = locus YMR277W, strain FCP1, stronger effect = lower value
[49] = locus YNL006W, strain LST8, stronger effect = lower value
[50] = locus YNL020C, strain ARK1, stronger effect = lower value
[51] = locus YNL161W, strain CBK1, stronger effect = lower value
[52] = locus YNL183C, strain NPR1, stronger effect = lower value
[53] = locus YNL207W, strain RIO2, stronger effect = lower value
[54] = locus YNL222W, strain SSU72, stronger effect = lower value
[55] = locus YNL307C, strain MCK1 (second series), stronger effect = lower value
[56] = locus YOL078W, strain AVO1, stronger effect = lower value
[57] = locus YOL136C, strain PFK27, stronger effect = lower value
[58] = locus YOR061W, strain CKA2, stronger effect = lower value
[59] = locus YOR119C, strain RIO1, stronger effect = lower value
[60] = locus YOR231W, strain MKK1, stronger effect = lower value
[61] = locus YOR329C, strain SCD5, stronger effect = lower value
[62] = locus YPL031C, strain PHO85, stronger effect = lower value
[63] = locus YPL153C, strain RAD53, stronger effect = lower value
[64] = locus YPL204W, strain HRR25, stronger effect = lower value
[65] = locus YPL209C, strain IPL1, stronger effect = lower value
[66] = locus YPL256C, strain CLN2, stronger effect = lower value
[67] = locus YPR025C, strain CCL1, stronger effect = lower value
[68] = locus YPR106W, strain ISR1, stronger effect = lower value
[69] = locus YPR111W, strain DBF20, stronger effect = lower value
[70] = strain NNK1, stronger effect = lower value
[71] = strain TSCII, stronger effect = lower value
[72] = locus YAL013W, strain DEP1, stronger effect = lower value
[73] = locus YBR229C, strain ROT2, stronger effect = lower value
[74] = locus YCL061C, strain MRC1, stronger effect = lower value
[75] = locus YDR150W, strain NUM1, stronger effect = lower value
[76] = locus YEL061C, strain CIN8, stronger effect = lower value
[77] = locus YGR078C, strain PAC10, stronger effect = lower value
[78] = locus YHR087W, strain rtc3, stronger effect = lower value
[79] = locus YJR075W, strain HOC1, stronger effect = lower value
[80] = locus YKL190W, strain CNB1, stronger effect = lower value
[81] = locus YLR039C, strain RIC1, stronger effect = lower value
[82] = locus YLR058C, strain SHM2 (second series), stronger effect = lower value
[83] = locus YLR085C, strain ARP6, stronger effect = lower value
[84] = locus YLR262C, strain YPT6, stronger effect = lower value
[85] = locus YML094W, strain GIM5, stronger effect = lower value
[86] = locus YMR219W, strain ESC1, stronger effect = lower value
[87] = locus YMR263W, strain SAP30, stronger effect = lower value
[88] = locus YNL153C, strain GIM3, stronger effect = lower value
[89] = locus YNL298W, strain CLA4 (second series), stronger effect = lower value
[90] = locus YNL322C, strain KRE1, stronger effect = lower value
[91] = locus YNR030W, strain Alg12, stronger effect = lower value
[92] = locus YPL055C, strain LGE1, stronger effect = lower value
[93] = locus YPL241C, strain CIN2, stronger effect = lower value
[94] = locus YPR135W, strain CTF4, stronger effect = lower value

Structure (SMILES): Clc1ccc(-c2noc(CSC3=NCCN3)n2)cc1
- normalized growth [1]: 0.987
- normalized growth [2]: 0.987
- normalized growth [3]: 0.98
- normalized growth [4]: 0.981
- normalized growth [5]: 0.984
- normalized growth [6]: 0.986
- normalized growth [7]: 0.979
- normalized growth [8]: 0.989
- normalized growth [9]: 0.979
- normalized growth [10]: 0.98
- normalized growth [11]: 0.923
- normalized growth [12]: 0.981
- normalized growth [13]: 0.96
- normalized growth [14]: 0.975
- normalized growth [15]: 0.938
- normalized growth [16]: 0.904
- normalized growth [17]: 0.935
- normalized growth [18]: 0.978
- normalized growth [19]: 0.987
- normalized growth [20]: 0.974
- normalized growth [21]: 0.948
- normalized growth [22]: 0.971
- normalized growth [23]: 0.926
- normalized growth [24]: 0.964
- normalized growth [25]: 0.955
- normalized growth [26]: 0.93
- normalized growth [27]: 0.968
- normalized growth [28]: 1.02
- normalized growth [29]: 0.962
- normalized growth [30]: 0.969
- normalized growth [31]: 0.949
- normalized growth [32]: 0.912
- normalized growth [33]: 0.925
- normalized growth [34]: 0.974
- normalized growth [35]: 0.912
- normalized growth [36]: 1.08
- normalized growth [37]: 0.96
- normalized growth [38]: 0.933
- normalized growth [39]: 0.939
- normalized growth [40]: 0.976
- normalized growth [41]: 1.01
- normalized growth [42]: 0.839 (active)
- normalized growth [43]: 0.959
- normalized growth [44]: 0.982
- normalized growth [45]: 0.912
- normalized growth [46]: 0.987
- normalized growth [47]: 0.938
- normalized growth [48]: 0.975
- normalized growth [49]: 0.985
- normalized growth [50]: 0.962
- normalized growth [51]: 0.965
- normalized growth [52]: 1.05
- normalized growth [53]: 0.988
- normalized growth [54]: 0.981
- normalized growth [55]: 0.946
- normalized growth [56]: 0.974
- normalized growth [57]: 0.941
- normalized growth [58]: 0.938
- normalized growth [59]: 1
- normalized growth [60]: 0.965
- normalized growth [61]: 0.981
- normalized growth [62]: 0.924
- normalized growth [63]: 0.92
- normalized growth [64]: 0.903
- normalized growth [65]: 0.986
- normalized growth [66]: 0.945
- normalized growth [67]: 0.986
- normalized growth [68]: 0.975
- normalized growth [69]: 0.97
- normalized growth [70]: 0.977
- normalized growth [71]: 0.986

Structure (SMILES): O=S(=O)(c1cc(Br)c(Br)s1)N1CCCCC1
- normalized growth [72]: 1.01
- normalized growth [73]: 0.993
- normalized growth [74]: 0.967
- normalized growth [8]: 0.963
- normalized growth (locus YDL134C, strain PPH21, stronger effect = lower value): 1.02
- normalized growth [75]: 1.01
- normalized growth [76]: 1.01
- normalized growth [77]: 1.01
- normalized growth (locus YGR229C, strain SMI1, stronger effect = lower value): 0.984
- normalized growth [26]: 1.14
- normalized growth [78]: 1.03
- normalized growth (locus YJR043C, strain POL32, stronger effect = lower value): 0.964
- normalized growth [79]: 1.01
- normalized growth [80]: 1.02
- normalized growth [81]: 0.942
- normalized growth [82]: 1.01
- normalized growth [83]: 1.02
- normalized growth [84]: 0.991
- normalized growth [85]: 1
- normalized growth [86]: 1
- normalized growth [87]: 1
- normalized growth [88]: 0.955
- normalized growth [89]: 1.02
- normalized growth [90]: 1.02
- normalized growth [91]: 1.03
- normalized growth [92]: 0.946
- normalized growth [93]: 1
- normalized growth [94]: 1.04

Structure (SMILES): COc1cc(Cl)c(NS(=O)(=O)c2cc(Br)c(Br)s2)c(OC)c1
- normalized growth [1]: 0.96
- normalized growth [2]: 0.977
- normalized growth [3]: 0.967
- normalized growth [4]: 0.977
- normalized growth [5]: 0.958
- normalized growth [6]: 0.978
- normalized growth [7]: 0.96
- normalized growth [8]: 0.977
- normalized growth [9]: 0.957
- normalized growth [10]: 0.954
- normalized growth [11]: 0.916
- normalized growth [12]: 0.988
- normalized growth [13]: 0.953
- normalized growth [14]: 0.962
- normalized growth [15]: 0.904
- normalized growth [16]: 0.898
- normalized growth [17]: 0.918
- normalized growth [18]: 0.948
- normalized growth [19]: 0.956
- normalized growth [20]: 0.973
- normalized growth [21]: 0.964
- normalized growth [22]: 0.949
- normalized growth [23]: 0.888
- normalized growth [24]: 0.923
- normalized growth [25]: 0.831
- normalized growth [26]: 0.664 (active)
- normalized growth [27]: 0.905
- normalized growth [28]: 0.924
- normalized growth [29]: 0.933
- normalized growth [30]: 0.961
- normalized growth [31]: 0.885
- normalized growth [32]: 0.923
- normalized growth [33]: 0.919
- normalized growth [34]: 0.972
- normalized growth [35]: 0.858
- normalized growth [36]: 0.896
- normalized growth [37]: 0.969
- normalized growth [38]: 0.9
- normalized growth [39]: 0.917
- normalized growth [40]: 0.959
- normalized growth [41]: 0.986
- normalized growth [42]: 0.815 (active)
- normalized growth [43]: 0.959
- normalized growth [44]: 0.922
- normalized growth [45]: 0.916
- normalized growth [46]: 0.969
- normalized growth [47]: 0.948
- normalized growth [48]: 0.946
- normalized growth [49]: 0.955
- normalized growth [50]: 0.931
- normalized growth [51]: 0.97
- normalized growth [52]: 0.904
- normalized growth [53]: 0.962
- normalized growth [54]: 0.95
- normalized growth [55]: 0.902
- normalized growth [56]: 0.96
- normalized growth [57]: 0.901
- normalized growth [58]: 0.912
- normalized growth [59]: 0.918
- normalized growth [60]: 0.908
- normalized growth [61]: 0.965
- normalized growth [62]: 0.894
- normalized growth [63]: 0.866
- normalized growth [64]: 0.868
- normalized growth [65]: 0.976
- normalized growth [66]: 0.856 (active)
- normalized growth [67]: 0.968
- normalized growth [68]: 0.954
- normalized growth [69]: 0.938
- normalized growth [70]: 0.975
- normalized growth [71]: 0.963

Structure (SMILES): COc1ccc(OC)c(S(=O)(=O)NCc2c(F)cccc2Cl)c1
- normalized growth [72]: 0.994
- normalized growth [73]: 1.01
- normalized growth [74]: 1.01
- normalized growth [8]: 1.02
- normalized growth [75]: 0.985
- normalized growth [76]: 1.04
- normalized growth [77]: 1.02
- normalized growth [26]: 1.02
- normalized growth [78]: 1
- normalized growth [79]: 1.01
- normalized growth [80]: 1.01
- normalized growth [81]: 0.928
- normalized growth [82]: 1.02
- normalized growth [83]: 1.02
- normalized growth [84]: 0.893
- normalized growth [85]: 0.992
- normalized growth [86]: 1.01
- normalized growth [87]: 1.01
- normalized growth (locus YMR307W, strain GAS1, stronger effect = lower value): 1.09
- normalized growth [88]: 0.993
- normalized growth [89]: 1.02
- normalized growth [90]: 1.01
- normalized growth [91]: 1.02
- normalized growth (locus YOL006C, strain TOP1, stronger effect = lower value): 0.98
- normalized growth [92]: 1.02
- normalized growth [93]: 1.01
- normalized growth [94]: 1.01
